This is an account of results in PubChem BioAssay (Tox21).

Values joined by “and” are separate entries in the source; they are usually repeats but may differ in a detail not shown here. Equal values may be shown once. Inconclusive results are not listed. A structure can be active in one record and inactive in another. Active and inactive are the calls of the source. The call rests on the fitted dose curve; in most records, active means well fitted inhibition curve with a large enough effect in the repeat runs; inconclusive means weak or mixed curves; inactive means no such curve, though single readings can be large or run the other way.
Further: nearly all actives have a fitted effect of over 50% in size.
On the % scale 0 is the no-effect control and ±100 the full control effect; potency means the concentration at half of the fitted maximal effect.

Chain of Cytochrome P450 1A2 (Homo sapiens) (P05177 whole entry, looked up): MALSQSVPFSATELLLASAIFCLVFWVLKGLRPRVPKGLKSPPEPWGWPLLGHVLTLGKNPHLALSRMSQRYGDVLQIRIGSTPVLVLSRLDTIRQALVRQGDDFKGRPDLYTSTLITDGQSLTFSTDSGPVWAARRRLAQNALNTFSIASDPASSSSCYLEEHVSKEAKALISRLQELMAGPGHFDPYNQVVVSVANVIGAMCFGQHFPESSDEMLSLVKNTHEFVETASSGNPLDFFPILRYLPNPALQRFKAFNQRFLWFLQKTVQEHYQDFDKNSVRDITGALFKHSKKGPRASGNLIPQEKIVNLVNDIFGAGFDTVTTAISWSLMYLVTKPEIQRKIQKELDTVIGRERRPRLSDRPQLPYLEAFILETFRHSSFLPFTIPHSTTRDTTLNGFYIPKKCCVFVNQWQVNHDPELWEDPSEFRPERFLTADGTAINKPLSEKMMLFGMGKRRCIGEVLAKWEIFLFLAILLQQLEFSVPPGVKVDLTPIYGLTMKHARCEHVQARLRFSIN
Chain of Cytochrome P450 2C9 (Homo sapiens) (P11712 whole entry, looked up): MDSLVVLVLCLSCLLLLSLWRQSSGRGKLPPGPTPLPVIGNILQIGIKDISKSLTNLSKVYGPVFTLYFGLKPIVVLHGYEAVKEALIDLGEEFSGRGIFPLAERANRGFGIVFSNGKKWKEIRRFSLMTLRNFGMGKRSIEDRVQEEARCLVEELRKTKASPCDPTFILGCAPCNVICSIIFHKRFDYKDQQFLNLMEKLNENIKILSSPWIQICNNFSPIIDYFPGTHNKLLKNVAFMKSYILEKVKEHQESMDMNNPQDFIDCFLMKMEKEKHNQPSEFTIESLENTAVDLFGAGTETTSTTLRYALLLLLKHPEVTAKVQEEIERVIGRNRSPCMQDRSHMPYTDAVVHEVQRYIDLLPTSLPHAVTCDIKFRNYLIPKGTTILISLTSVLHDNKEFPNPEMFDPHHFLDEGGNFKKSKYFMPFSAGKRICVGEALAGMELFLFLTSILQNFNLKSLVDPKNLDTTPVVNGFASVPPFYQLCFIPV

One test has as its target Cytochrome P450 2C9 (Homo sapiens) (UniProt P11712). The test is described as follows: Cytochrome P450 Family 2 Subfamily C Member 9 (CYP2C9) small molecule antagonists: luciferase reporter qHTS assay (AID 1671198). Particulars: P450-Glo CYP2C9 enzyme assay, luciferin luminescence; series mostly up to 115 µM; activity change, negative = inhibition: at the top concentration. The method, boiled down: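 P450-Glo proluciferin substrate with CYP2C9 enzyme; 10 min RT preincubation, then NADPH regeneration 1 h at 37C; luciferin detection reagent 20 min RT, luminescence in relative luminescence units.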
With `N[C@@H](CSSC[C@H](N)C(=O)O)C(=O)O`, the activity change, negative = inhibition was 1.25% [at 0.435 µM] (inactive). Turning to `Clc1cc(Cl)c(-c2c(Cl)c(Cl)cc(Cl)c2Cl)cc1Cl`, the “activity change, negative = inhibition” value was 6.79% [at 53 µM] (inactive). Take `CCCCCCCCCCCCOC(=O)c1cc(O)c(O)c(O)c1`: the Potency is 9.99 µM (active) and 28.3 µM (active). Turning to `CCCC(C)CCC(C)=O` (configuration not stated), the “activity change, negative = inhibition” value is -0.0929% (inactive). `COc1cc(C(=O)NS(=O)(=O)c2ccccc2C)ccc1Cc1cn(C)c2ccc(NC(=O)OC3CCCC3)cc12`: the Potency was 15.5 µM (active). Take `C=C1C(C)(C)[C@@]2(Cl)C(Cl)[C@]1(Cl)C(Cl)(Cl)C2(Cl)Cl` (some centres not stated): the Potency was 13.9 µM (active). For the molecule `CCCCCCC(C)OC(=O)COc1nc(F)c(Cl)c(N)c1Cl` (configuration not stated), the Potency is 17.8 µM (active). Take `c1cc(OCC2CO2)cc(OCC2CO2)c1` (configuration not stated): the Potency is 39.6 µM (active).

On to `COc1ccccc1C=O`, for which the “activity change, negative = inhibition” value is -4.37% (inactive).

Consider `CNC(=O)c1cc(Oc2ccc(NC(=O)Nc3ccc(Cl)c(C(F)(F)F)c3)cc2)ccn1`, for which the Potency was 17.4 µM (active).

Consider `COC(=O)NCCC[Si](OC)(OC)OC`, for which the “activity change, negative = inhibition” value is -6% (inactive). For the molecule `O=C1OC(=O)c2cccc3cccc1c23`, the “activity change, negative = inhibition” value was 0.286% (inactive).

`CCN(CC)CCNc1ccc(CO)c2sc3ccccc3c(=O)c12`: the “activity change, negative = inhibition” value was 8.96% [at 53 µM] (inactive).

As to `Cc1cc(Nc2ccc(O)cc2)ccc1N`, the Potency was 5.62 µM (active). Take `C(=C/c1ccccc1)/c1ccccc1`: the “activity change, negative = inhibition” value is -8.75% (inactive). Turning to `c1cc[nH]c1`, the “activity change, negative = inhibition” value was -6.89% (inactive). Regarding `CCCCOc1ccc(C(=O)CCN2CCCCC2)cc1`, the Potency is 17.4 µM (active). Turning to `NCCCCCCNCCCCCCN`, the “activity change, negative = inhibition” value was -18.1% (inactive).

As to `CCN=C1C=CC(=C(c2ccc(N(CC)CC)cc2)c2ccc(N(CC)CC)cc2)c2ccccc21`, the Potency is 15.8 µM (active).

`CCCCOC(=O)C(C)CC` (configuration not stated): the “activity change, negative = inhibition” value was -6.59% (inactive). Same read-out and setting: with `O=C[C@H](O)[C@H](O)[C@H](O)CO` the figure was -5.96% (inactive); with `O=S(O)O`, -8.41% [at 23.6 µM] (inactive).

As for `CN(C)c1ccc(N=Nc2ccccc2C(=O)O)cc1`, the Potency was 31.7 µM (active). As to `CCCCCCOc1ccc(O)cc1`, the Potency was 39.9 µM (active). Turning to `COc1cccc(O)c1`, the “activity change, negative = inhibition” value was 52% (inactive). As for `COc1cccc(CCc2ccccc2OCC(CN(C)C)OC(=O)CCC(=O)O)c1` (configuration not stated), the “activity change, negative = inhibition” value is -18.5% [at 53 µM] (inactive).

On to `CC1=C(/C=C/C(C)=C/C=C/C(C)=C/C(=O)Nc2ccc(O)cc2)C(C)(C)CCC1`, for which the Potency is 9.17 µM (active) and 8.71 µM (active). In the case of `O=C1Nc2ccc(Cl)cc2[C@@](C#CC2CC2)(C(F)(F)F)O1`, the Potency is 15.5 µM (active). On the same count and under the same terms, with `CCCCCCCOC(=O)c1ccc(O)cc1` the figure was 35.6 µM (active) and 39.9 µM (active).

In the case of `CC1CCCCC1`, the “activity change, negative = inhibition” value was -6.03% (inactive).

The next test has as its target Cytochrome P450 1A2 (Homo sapiens) (UniProt P05177). The experiment in a line: Cytochrome P450 Family 1 Subfamily A Member 2 (CYP1A2) small molecule antagonists: luciferase reporter qHTS assay (AID 1671199). Particulars: P450-Glo CYP1A2 enzyme, luciferin luminescence, 1 h; series mostly up to 115 µM; activity change, negative = inhibition: at the top concentration. The method, boiled down: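 Quantitative high-throughput format using the P450-Glo CYP1A2 system. Reaction initiated by NADPH regeneration solution, 1 h at room temperature, then stopped with detection reagent; luminescence measured 20 min later.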
For `N[C@@H](CSSC[C@H](N)C(=O)O)C(=O)O`, the activity change, negative = inhibition was -15.1% [at 0.435 µM] (inactive). Take `Clc1cc(Cl)c(-c2c(Cl)c(Cl)cc(Cl)c2Cl)cc1Cl`: the “activity change, negative = inhibition” value was 10.7% [at 53 µM] (inactive). In the case of `CCCCCCCCCCCCOC(=O)c1cc(O)c(O)c(O)c1`, the “activity change, negative = inhibition” value is -16.9% (inactive). On to `CCCC(C)CCC(C)=O` (configuration not stated), for which the “activity change, negative = inhibition” value was -8.61% (inactive). For `COc1cc(C(=O)NS(=O)(=O)c2ccccc2C)ccc1Cc1cn(C)c2ccc(NC(=O)OC3CCCC3)cc12`, the “activity change, negative = inhibition” value was -4.13% [at 53 µM] (inactive). Take `C=C1C(C)(C)[C@@]2(Cl)C(Cl)[C@]1(Cl)C(Cl)(Cl)C2(Cl)Cl` (some centres not stated): the Potency is 39.2 µM (active). For the molecule `CCCCCCCCCCCCCC[n+]1ccccc1`, the Potency is 71 µM (active). As for `CCCCCCC(C)OC(=O)COc1nc(F)c(Cl)c(N)c1Cl` (configuration not stated), the Potency was 5.64 µM (active). With `COc1ccccc1C=O`, the “activity change, negative = inhibition” value is -21.9% (inactive). For the molecule `CNC(=O)c1cc(Oc2ccc(NC(=O)Nc3ccc(Cl)c(C(F)(F)F)c3)cc2)ccn1`, the “activity change, negative = inhibition” value was 0.509% [at 53 µM] (inactive). For `Brc1ccccc1-c1ccccc1`, the Potency was 16.6 µM (active). For `COC(=O)NCCC[Si](OC)(OC)OC`, the “activity change, negative = inhibition” value was -10.2% (inactive).

For `O=C1OC(=O)c2cccc3cccc1c23`, the Potency was 35.9 µM (active). Consider `CCN(CC)CCNc1ccc(CO)c2sc3ccccc3c(=O)c12`, for which the Potency is 0.512 µM (active). Take `CC(=O)OC(OC(C)=O)c1ccc([N+](=O)[O-])o1`: the Potency is 45.6 µM (active). Regarding `Cc1cc(Nc2ccc(O)cc2)ccc1N`, the Potency is 35.4 µM (active).

`C(=C/c1ccccc1)/c1ccccc1`: the “activity change, negative = inhibition” value was -10.4% (inactive).

Regarding `COc1ccccc1OCCNCC(O)COc1cccc2[nH]c3ccccc3c12` (configuration not stated), the Potency was 8.12 µM (active). Consider `Cc1nc(Nc2ncc(C(=O)Nc3c(C)cccc3Cl)s2)cc(N2CCN(CCO)CC2)n1`, for which the “activity change, negative = inhibition” value is 9.81% [at 53 µM] (inactive).

As for `c1cc[nH]c1`, the “activity change, negative = inhibition” value is -18.2% (inactive). On the same count and under the same terms, next, `CCCCOc1ccc(C(=O)CCN2CCCCC2)cc1`: -15.7% [at 53 µM] (inactive). As to `NCCCCCCNCCCCCCN`, the “activity change, negative = inhibition” value is -24.2% (inactive). Consider `CCN=C1C=CC(=C(c2ccc(N(CC)CC)cc2)c2ccc(N(CC)CC)cc2)c2ccccc21`, for which the Potency is 25 µM (active). In the case of `O=C[C@H](O)[C@H](O)[C@H](O)CO`, the “activity change, negative = inhibition” value is -14.5% (inactive).

Consider `O=S(O)O`, for which the activity change, negative = inhibition is -6.76% [at 23.6 µM] (inactive).

For the molecule `CN(C)c1ccc(N=Nc2ccccc2C(=O)O)cc1`, the Potency was 25.2 µM (active). On the same count and under the same terms, next, `CCCCCCOc1ccc(O)cc1`: 39.9 µM (active); `COc1cccc(CCc2ccccc2OCC(CN(C)C)OC(=O)CCC(=O)O)c1` (configuration not stated): 30.9 µM (active); `CC1=C(/C=C/C(C)=C/C=C/C(C)=C/C(=O)Nc2ccc(O)cc2)C(C)(C)CCC1`: 72.8 µM (active) and inactive.

Take `O=C1Nc2ccc(Cl)cc2[C@@](C#CC2CC2)(C(F)(F)F)O1`: the Potency was 17.4 µM (active).

Turning to `CCCCCCCOC(=O)c1ccc(O)cc1`, the Potency was 5.64 µM (active) and 20 µM (active). On to `CC1CCCCC1`, for which the Potency is 63.3 µM (active).
